Consider 19 molecules from PubChem BioAssay (EPA / NIEHS).

As a reminder, the AC50 is the midpoint of the concentration-response curve, whichever way the signal moves.

Where a structure was tested more than once in an assay, its records may differ in their call. Active and inactive are the calls of the source. How the source made its calls: active means hit-call score of the fitted dose curve at least 0.9, where 1 is the maximum; inactive means score below 0.9.

The nature of this experiment: ATG_TA_CIS: Attagene CIS-FACTORIAL HepG2 Assay for human TA Basal Promoter (AID 2282964). The settings on record: HepG2 Attagene CIS-factorial TA basal promoter reporter; actives raise or lower the signal. The essentials:
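Background-control readout: TA basal promoter reporter mRNA, fitted in both directions relative to DMSO. Measured by RT-PCR and capillary electrophoresis 24 hours after treating HepG2 human liver cells transiently carrying multiplexed cis-regulated reporter constructs.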
`CCCCOC(=O)[C@@H](C)Oc1ccc(Oc2ccc(C(F)(F)F)cn2)cc1`: the call was inactive.

Consider `CCOC(=O)c1ccc(O)cc1`, for which the result was inactive.

Turning to `COC(=O)c1ccccc1S(=O)(=O)NC(=O)Nc1nc(OC(F)F)cc(OC(F)F)n1`, the result was inactive.

Regarding `COC(=O)c1cccc(C)c1S(=O)(=O)NC(=O)Nc1nc(OCC(F)(F)F)nc(N(C)C)n1`, the molecule was classed as inactive.

On to `CCC(O)=C1C(=O)CC(C(=O)O)CC1=O` (stereo not given), for which the result was inactive.

Regarding `CCCCOC(=O)C(C)Oc1ccc(Oc2ccc(C(F)(F)F)cn2)cc1` (stereo not given), the result was inactive.

In the case of `COC(=O)CSc1cc(N=c2sc(=O)n3n2CCCC3)c(F)cc1Cl`, the call was inactive.

`COc1nc(C)nc(NC(=O)NS(=O)(=O)c2ccccc2OCCCl)n1`: the result was inactive.

As for `N[C@@H](Cc1cc(I)c(Oc2ccc(O)c(I)c2)c(I)c1)C(=O)O`, the outcome was inactive.

As for `CCCCC(CC)CN1C(=O)C2C3C=CC(C3)C2C1=O` (stereo not given), the call was inactive.

As to `C[C@]12CC[C@@H]3c4ccc(O)cc4C[C@@H](CCCCCCCCCS(=O)CCCC(F)(F)C(F)(F)F)[C@H]3[C@@H]1CC[C@@H]2O` (stereo not given in full), the outcome was inactive.

For the molecule `CC(C)CCCCCCc1ccc(O)cc1`, the AC50 was 20.3 µM (active) and the outcome was inactive.

On to `O=C(c1ccc(O)cc1O)c1ccc(O)cc1O`, for which the result was inactive.

For the molecule `CN(C)C(=O)Nc1ccc(Cl)c(Cl)c1`, the outcome was inactive.

As to `COCCO`, the molecule was called inactive.

As for `N#CSCSc1nc2ccccc2s1`, the molecule was called inactive.

Consider `CCOC(=O)COc1cc(-n2ncc(C(F)(F)F)c(C)c2=O)c(F)cc1Cl`, for which the outcome was inactive.

In the case of `C#C[C@]1(O)CC[C@H]2[C@@H]3CCC4=CC(=O)CC[C@@H]4[C@H]3CC[C@@]21CC`, the outcome was inactive.

As for `CCCN(CCC)c1c([N+](=O)[O-])cc(C(F)(F)F)c(N)c1[N+](=O)[O-]`, the molecule was called inactive.
